An excerpt weighted towards active compounds, which were near 3.5% of everything screened.
FBW7 act – human FBW7 E3 ligase activation, primary screen; actives 0.13% (n = 650,000); Q969H0; AID 1259310; normalized activity (activation), % at 26.1 µM; AlphaScreen FBW7–phospho-cyclin E peptide binding, activator screen; in the data active means normalized activity above about 1.9%;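 further: purified mutant Fbw7 with reduced substrate affinity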
MITF inh – blocks human microphthalmia-associated transcription factor; AlphaScreen MITF homodimerization, bead proximity signal; inhibition, % at 2.6 µM; actives 0.91% (n = 650,000); in the data active means inhibition above about 50%;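 further: 0% = vehicle wells with protein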
TEAD-YAP inh – TEAD-YAP interaction inhibition. HEK-TIYL cells, TEAD-Gal4/YAP UAS-luciferase luminescence. inhibition, % at 9.12 µM. actives 1.4% (n = 640,000). AID 1259422; in the data active means inhibition above about 32%;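 further: 0% = median of test compound wells and 100% = reference inhibitor wells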
GPR151 activ – activates the human receptor GPR151. AID 1508602. PathHunter beta-arrestin GPR151 cells, luminescence. Q8TDV0. activation, % at 11.2 µM. actives 1% (n = 650,000); in the data active means activation above about 4.9%;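 further: 0% = median of compound wells and 100% = cells with positive control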
Target sequence (Q8TDV0 whole entry, looked up): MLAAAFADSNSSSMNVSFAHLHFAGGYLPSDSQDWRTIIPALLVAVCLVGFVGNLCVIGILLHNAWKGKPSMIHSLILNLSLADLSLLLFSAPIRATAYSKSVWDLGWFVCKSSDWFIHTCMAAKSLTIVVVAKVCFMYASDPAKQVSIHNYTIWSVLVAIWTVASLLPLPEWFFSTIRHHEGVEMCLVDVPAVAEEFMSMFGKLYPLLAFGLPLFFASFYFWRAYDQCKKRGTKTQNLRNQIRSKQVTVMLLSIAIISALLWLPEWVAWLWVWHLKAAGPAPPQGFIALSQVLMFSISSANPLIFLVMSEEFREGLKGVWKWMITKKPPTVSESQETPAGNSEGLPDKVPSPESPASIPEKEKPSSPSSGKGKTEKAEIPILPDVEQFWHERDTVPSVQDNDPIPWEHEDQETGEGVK
Numbers without * were called inactive.

SMILES	FBW7 act	MITF inh	TEAD-YAP inh	GPR151 activ
Cc1nc(Nc2cc(Nc3ccccn3)c(C(F)(F)F)cn2)cc(-c2cncnc2)n1	0	16	32*	0
C=CCn1c(SCc2ccccc2Cl)nc2c1c(=O)[nH]c(=O)n2C	0	9	53*	0
Cc1ccnc(SCc2nc3ccc(Cl)cn3c2Br)n1	0	7	-40	-1
Cc1ccc(-c2cc(C(=O)NN)c3ccccc3n2)cc1	0	3	-18	-2
COc1cc(C2C(C#N)=C(N)Oc3c2ccc2ccccc32)ccc1O (stereo unspecified)	0	2	58*	2
CSc1ccccc1NC(=O)c1nn2c(c1Cl)NC(c1ccco1)CC2C(F)(F)F (stereo unspecified)	0	-8	-21	1
COc1ccc(C2(C)CC(C)(C)N(C(C)=O)c3ccccc32)cc1 (stereo unspecified)	0	-8	3	1
CC(C)CC(C(=O)O)N1C(=O)/C(=C\c2ccco2)SC1=S (stereo unspecified)	-1	58*	-1	0
COc1ccc(C(=O)/C=C/Nc2cccc(O)c2)cc1	0	-2	87*	-6
CCCCCCN1C2=NCCCN2c2ccccc21	1	8	36*	-1
COc1cccc(C2=CC(c3cccc(F)c3)n3nnnc3N2)c1 (stereo unspecified)	0	-3	50*	-1
O=c1c2ccccc2nc2c3ccccc3c(NCCN3CCOCC3)nn12	0	-5	74*	1
COc1cccc(C(=O)Nc2nnc(SC)s2)c1	0	-3	43*	-10
Cc1ncn(-c2ccc(Nc3ncc4cccc(-c5ccc(F)cc5)c4n3)cc2)n1	0	5	18	1
CCN(CC)c1nc(NCCCN2CCCC2=O)nc(NCCCN2CCCC2=O)n1	0	5	0	0
CNc1nc(Nc2ccc(OC)cc2)c2nccnc2n1	2.9*	17	5	-1
O=C(Nc1nc2ccccc2[nH]1)c1ccc([N+](=O)[O-])cc1Cl	0	3	18	-6
Cc1ccc(S(=O)(=O)NC(=O)Nc2ccc(-c3nc4ccc(C)cc4s3)cc2)cc1	0	16	91*	-9
Cc1ccc(Cn2ccn(-c3cccc(Cl)c3)c(=O)c2=O)cc1	1	12	6	-2
COc1ccc(Br)cc1CN(CCCN(C)C)CCCN(C)C	0	48	-6	1
CCn1c2ccccc2c2cc(/C=C(\C#N)c3nn(CCO)c(N)c3C#N)ccc21	0	0	49*	0
Fc1cccc(CSc2nc3ccccc3c3nc(CCN4CCCCC4)nn23)c1	1	4	-22	0
COC(=O)C1=C(O)/C(=C\c2cc(C)n(-c3cc(Cl)ccc3C)c2C)N=C1C	0	-12	0	0
COc1cccc2c1CC(c1nc3ccc(-c4ccnc(N)n4)cc3[nH]1)CO2 (stereo unspecified)	0	8	50*	-1
CC(=O)c1c(C)[nH]c(C(=O)Nc2nc(C)cs2)c1C	0	-1	54*	-2
SMILES	FBW7 act	MITF inh	TEAD-YAP inh	GPR151 activ
CCOc1ccccc1N1C(=O)NC2CC1(C)Oc1ccc(Br)cc12 (stereo unspecified)	3.3*	-21	-2	0
CN1CCC(=NNC(=O)COc2ccccc2)CC1	0	1	3	0
O=C(NCc1ccccc1F)c1ccco1	0	4	3	1
CCOC(=O)C1=C(C)N(C2CCCCC2)C(=O)/C1=C\c1ccc(C(=O)OC)cc1	0	0	-3	0
O=C(NCCO)c1cccc(N2CCOCC2)n1	0	-2	1	-2
COCCNC(=O)c1cc(-c2ccc(F)cc2)on1	0	9	-80	0
COc1cccc(CN(CCN(C)C)C(=O)c2cnc3cc(-c4cn[nH]c4)ccn23)c1	0	-4	-10	-2
O=[N+]([O-])c1ccccc1C1CC(c2ccccc2)=NN1 (stereo unspecified)	0	-3	40*	1
CN(C1CCCCC1)S(=O)(=O)c1ccc(NC(=O)c2ccc(F)cc2)cc1	0	8	4	5
COc1ccc(OC)c(Cc2nnc(CCC(=O)NCCc3nc(C)c(C)s3)o2)c1	0	11	-9	-1
C/C(=N\Nc1ccc([N+](=O)[O-])cc1[N+](=O)[O-])c1ccc(N)cc1	0	13	7	0
COc1ccc(-c2nc3cc(C)ccc3o2)cc1N	0	13	88*	-8
CC(C)c1nc2c(-c3cn[nH]c3)cccc2c(=O)[nH]1	0	13	32*	-1
COc1cc(/C=C2\NC(=O)N(Cc3ccc(Cl)cc3)C2=O)cc(OC)c1O	0	-12	-6	-2
O=C(O)c1ccc2c(c1)NC(=O)c1ccccc1S2(=O)=O	1.9*	-2	-4	-2
O=C(NCc1cccnc1)/C(=C/c1ccc(-c2ccc(Cl)cc2)o1)S(=O)(=O)c1ccccc1	0	12	56*	-1
CC(C)c1ccccc1OCCn1cnc2ccccc2c1=O	0	2	11	-1
Cc1cccc(CC(=O)Nc2cnn(-c3cccc(C(=O)N4CCNC(=O)CC4)c3)c2)c1	4.3*	39	6	4
O=C(N/N=C/c1ccc([N+](=O)[O-])s1)c1ccc(F)cc1	0	-7	45*	1
O=C(CSc1nnc(-c2ccccc2)n1-n1cccc1)Nc1nccs1	0	3	38*	0
O=C(Nc1cc(C(F)(F)F)ccc1Cl)c1cc([N+](=O)[O-])ccc1Cl	0	-6	-3	0
C=CCN(c1ccccc1)S(=O)(=O)c1ccc(F)c(C(=O)Nc2ccc(OCC)cc2)c1	1	15	39*	-1
Nc1ccc(Oc2ccc3nc(-c4ccc(Oc5ccccc5)cc4)c(-c4ccccc4)nc3c2)cc1	0	9	-55	1
O=c1[nH]nc(N/N=C/c2c(O)ccc3ccccc23)c(=O)[nH]1	-1	10	-10	1
CN1C(=O)/C(=C\c2ccc(Br)cc2)SC1=S	0	10	-3	-1
SMILES	FBW7 act	MITF inh	TEAD-YAP inh	GPR151 activ
Cc1cc(C)nc(N/N=C/C=N/Nc2nc(C)cc(C)n2)n1	0	17	-3	1
COc1ccc(C(NC(=O)c2ccccc2)c2ccc3cccnc3c2O)cc1 (stereo unspecified)	-1	46	38*	-1
CCN1CCC(Oc2ccc(-c3ccc(C#N)cc3)cc2)CC1	0	3	-15	4
CCOC(=O)C1=C(C)NC2=C(C(=O)C(C(=O)OC)C(C)C2)C1c1ccc(OC)cc1 (stereo unspecified)	2.3*	18	-17	0
COc1cccc(-n2nc(C(=O)N3CCN(c4cccc(Cl)c4)CC3)c3ccccc3c2=O)c1	0	-1	-3	0
Nc1ccc2oc(-c3ccc(O)cc3)nc2c1	0	6	89*	-6
CCCCC(CC)CNC(=O)c1ccc2c(=O)n(CCOC)c(=O)[nH]c2c1 (stereo unspecified)	0	6	45*	0
CC(C)C(=O)Nc1ccc2nn(-c3ccccc3)nc2c1	0	5	46*	-1
